Compounds with a hit are over-represented: about 1.3% of the library has one in this group of screens.
hERG WT inh: KCNH2 (human, wildtype) channel inhibition | U2OS, BacMam KCNH2, thallium flux FluxOr; stronger effect = lower value | activity change, % at 1.84 µM | 340,000 tested, 0.37% active;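 active = maximum activity change below -70%; inconclusive = maximum activity change between -70% and -50%; inactive = maximum activity change above -50%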; note: % is set by controls: 0 for no effect and ±100 for the full control effect
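U2OS cells were transduced with wild-type KCNH2 virus (2.03 x 10^8 / mL) for 4 h at room temperature, then cultured overnight at 37 C. Thallium flux was read with FluxOr dye. Rate constants were normalized to DMSO controls.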
TRPML1 agonist: activates the human TRPML1 channel; Q9GZU1; TRPML1-expressing cells, Ca2+ dye fluorescence, FDSS; activation, % (no concentration beside the values); 410,000 tested, 0.12% active; AID 624414; in the data active = activation above about 50%; inconclusive = mostly about 30% to 49%; note: 0% is about no effect
Target sequence (Q9GZU1 whole entry, looked up): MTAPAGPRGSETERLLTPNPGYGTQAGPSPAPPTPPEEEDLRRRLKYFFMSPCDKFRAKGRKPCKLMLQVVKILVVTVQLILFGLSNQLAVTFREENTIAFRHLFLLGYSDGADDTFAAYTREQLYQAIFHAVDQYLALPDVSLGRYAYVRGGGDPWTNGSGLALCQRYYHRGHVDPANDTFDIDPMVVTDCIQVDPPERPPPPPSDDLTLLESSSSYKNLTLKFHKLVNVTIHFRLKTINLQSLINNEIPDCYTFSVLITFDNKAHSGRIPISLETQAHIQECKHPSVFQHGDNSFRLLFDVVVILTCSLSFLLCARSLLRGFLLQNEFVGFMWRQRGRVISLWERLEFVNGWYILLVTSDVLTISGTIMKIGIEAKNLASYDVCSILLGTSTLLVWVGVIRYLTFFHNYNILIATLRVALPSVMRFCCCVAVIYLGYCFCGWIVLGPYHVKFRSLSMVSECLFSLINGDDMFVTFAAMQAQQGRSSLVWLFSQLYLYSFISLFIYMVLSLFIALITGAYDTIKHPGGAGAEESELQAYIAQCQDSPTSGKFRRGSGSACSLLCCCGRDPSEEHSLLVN
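Tet-induced TRPML1-DL cells, 1,500 per well, cultured overnight, were loaded with a no-wash Ca2+ dye for 45–90 min. Calcium fluorescence was recorded on the FDSS for 110 s after compound addition, before the EC80 agonist (4 uM 54-4) was added.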
KCNH2 3.1 inh: inhibitors of human KCNH2 3.1 potassium channel isoform; U2OS KCNH2 3.1, thallium flux FluxOr; stronger effect = lower value; activity change, % (tested at about 1.8 µM); 340,000 tested, 0.95% active;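 active = maximum activity change below -70%; inconclusive = maximum activity change from -70% to -50%; inactive = maximum activity change above -50%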;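 note: thallium influx rate constant from kinetic fluorescence after stimulation buffer; % is set by controls: 0 for no effect and ±100 for the full control effect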
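Channel expression came from 3.1 mutant virus (1.77 x 10^8 /mL) applied to suspended U2OS cells for 4 h. Flux was tracked with FluxOr dye plus Red40 quencher, and kinetic rate constants normalized to controls.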
TRPML1 blocker: inhibitors of human TRPML1 channel; 390,000 tested, 0.02% active; AID 624415; TRPML1-inducible cells, Ca2+ dye fluorescence, FDSS; stronger effect = lower value; inhibition of EC80 agonist-evoked calcium signal; activity change, negative = inhibition, % (test concentration not listed); in the data active = activity change below about -50%; inconclusive = between about -30% and that limit;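 note: stimulus is agonist 54-4 at its EC80 concentration; % is set by controls: 0 for no effect and ±100 for the full control effect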
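Tet-induced TRPML1-DL cells loaded with Ca8 no-wash calcium dye were read kinetically on FDSS. Compound addition was followed by EC80 agonist 54-4 (4 uM final); inhibition was read over 110 s.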
TRPV1 agonist: human TRPV1 agonism; Q8NER1; TRPV1-expressing cells, Fluo-8 calcium influx, agonist mode; activation, % at 8.33 µM; 320,000 tested, 0.19% active; AID 540275; in the data active = activation above about 80%; inconclusive = between about 30% and that limit; note: 0% is about no effect
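Fluo-8 calcium influx in TRPV1-expressing cells, kinetic read (ex 480/em 520 nm). Compound added and read 3 min for agonist activity, followed by capsaicin at EC20 final and 2 min further read for enhancement.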
TRPV1 PAM: enhances activation of the human vanilloid receptor TRPV1 | Q8NER1 | TRPV1-expressing cells, Fluo-8 calcium influx, capsaicin EC20 potentiation | potentiation, % at 8.33 µM | 320,000 tested, 0.02% active; in the data active = potentiation above about 80%; inconclusive = between about 30% and that limit; note: 0% is about no effect
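TRPV1-expressing cells were cultured overnight at 35.5C and loaded with Fluo-8 calcium dye for 40 to 90 min at room temperature. After a 10 s baseline, compound was added and calcium influx was read kinetically for 3 min (ex 480/em 520 nm).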
* marks the source's active call; other numbers are inactive results; ? = inconclusive; / = no result shown.

SMILES	hERG WT inh	TRPML1 agonist	KCNH2 3.1 inh	TRPML1 blocker	TRPV1 agonist	TRPV1 PAM
COc1ccc(N(C)S(=O)(=O)c2ccc(C)cc2)c([N+](=O)[O-])c1	-2.3	2.9	1.6	14.0	15.3	-4.5
Nc1ccccc1Nc1c(F)c(F)nc(F)c1Cl	2.1	0.5	-72.5*	2.8	-0.2	6.7
CC(=O)c1ccc(N2CCN(c3ccnc4cc(Cl)ccc34)CC2)cc1	-28.5	1.1	-90.7*	19.7	2.7	6.6
CN(C)c1ccc(/C=C/c2ccnc3c(O)cccc23)cc1	/	1.3	/	/	/	/
O=C(NCC(=O)N(c1cccnc1)C(C(=O)NC1CCCCC1)c1ccccc1F)c1ccco1 (configuration not stated)	-149.2*	-0.7	-192.7*	-17.0	-1.7	-7.8
CCOC(=O)c1cc(-c2ccccc2)n(CCCC(=O)Nc2cc(C)ccc2OC)c1C	/	1.1	/	5.8	/	/
COc1cccc(OCC(O)CN2CCN(c3ccc(Cl)cc3)CC2)c1 (configuration not stated)	34.6	0.6	-34.3	26.9	0.7	5.8
COc1cc(CNC2CCCCCC2)cc(OC)c1	-5.3	-0.3	-87.2*	-7.9	-0.7	5.7
COc1cccc(CNC(=O)C23CN(Cc4ccccc4)CC2C(c2ccc([N+](=O)[O-])cc2)=NO3)c1 (configuration not stated)	-1.1	0.2	-101.8*	23.5	0.0	4.5
COc1ccc(C(CCNCc2ccc(N(C)C)cc2)c2ccccc2OC)cc1 (configuration not stated)	-99.0*	2.7	-5.3	4.3	9.2	-1.9
N#C/C(=C/c1ccc(-c2ccc(S(N)(=O)=O)cc2)o1)c1nc2ccccc2s1	-5.7	64.5*	-27.4	3.3	22.3	-2.1
CCCSc1cc(N2CCN(C)CC2)nc(-c2ccc(OC)cc2)n1	-26.1	2.2	-70.6*	23.9	3.5	9.6
COc1ccccc1OCC(=O)Nc1nc(C)c(C)s1	18.0	-0.4	-74.6*	-7.0	2.5	-3.2
O=C(Nc1ccncc1)C1CCN(S(=O)(=O)c2ccccc2)CC1	-7.0	-0.2	0.7	13.7	-3.4	2.4
CCOC(=O)Cc1csc(SCC(=O)c2c(N)n(CC(C)C)c(=O)n(C)c2=O)n1	-10.1	-0.5	-15.3	16.7	3.5	-11.3
CC(C)OP(=O)(OC(C)C)C(NC(=O)c1ccc(Br)cc1)c1ccccc1 (configuration not stated)	8.4	0.1	10.6	-16.7	23.6	-24.6
CCc1c(C)sc2c1CCN(C(=O)Nc1cc(C)ccc1OC)C2c1ccc(F)cc1 (configuration not stated)	/	2.7	/	5.6	/	/
COc1cc(Cl)c(C)cc1NC(=O)c1cnc(N2CCOCC2)c2ccccc12	/	?	/	-29.8	/	/
CC(NC(=O)c1ccco1)C(=O)O (configuration not stated)	-4.7	0.4	-116.0*	1.6	-5.8	1.1
CCCCN(CCC#N)c1ccc(/C=C/c2ccnc3ccccc23)cc1	/	15.7	/	/	/	/
C[C@H](CO)N1C[C@H](C)[C@@H](CN(C)C(=O)Nc2ccccc2)Oc2ccc(NC(=O)Nc3ccc4c(c3)OCO4)cc2C1=O	-17.3	-0.8	-119.9*	0.9	/	/
N#CC1(NC(=O)COC(=O)c2nc(Cl)c(Cl)c(N)c2Cl)CCCCC1	10.4	0.8	-23.0	-1.7	2.1	5.5
Cc1c(-n2cc(C(=O)c3cc(F)ccc3O)cc(C#N)c2=O)c(=O)n(-c2ccccc2)n1C	8.4	7.8	6.4	6.6	-2.8	-3.8
COc1cc2nc(N3CCCN(C)CC3)nc(NC3CCOCC3)c2cc1OC	/	0.6	/	/	/	/
CCOC(=O)c1sc2nc(CSc3ccccc3)nc(N3CCC(C(N)=O)CC3)c2c1C	-225.5*	0.2	-190.5*	67.8	-1.9	10.5
SMILES	hERG WT inh	TRPML1 agonist	KCNH2 3.1 inh	TRPML1 blocker	TRPV1 agonist	TRPV1 PAM
COc1cc(CN(C)CCc2ccccc2)ccc1OCc1ccccc1	73.4	0.8	-95.5*	15.3	5.9	-27.8
CCCOc1ccc(C(=O)NNC(=S)NC(=O)c2cccs2)cc1	-3.0	53.4*	34.1	-7.2	10.2	4.3
CCCOc1ccc(CCc2n[nH]c(=S)n2-c2ccccc2)cc1	-3.5	1.1	-73.7*	-9.1	-1.9	12.7
CCOc1ccc2nc(NC(=O)CN3CCC(n4nnc5cc(C(F)(F)F)ccc54)CC3)sc2c1	-2.3	-0.6	-79.0*	-1.4	4.7	-1.0
CCc1cccc(NCc2ccccc2-c2nnc(-c3ccccc3Cl)o2)c1	/	0.5	/	-15.6	/	/
NC(=O)CC(NC(=O)c1ccccc1)c1ccc(N2CCN(c3ccccn3)CC2)c([N+](=O)[O-])c1 (configuration not stated)	-7.1	-0.1	-129.6*	33.0	2.3	10.9
Cn1c(SCCOc2ccccc2)nnc1-c1ccc(NC(=O)CCc2ccccc2)cc1	/	-0.4	/	/	/	/
COc1ccc(CCNC(=O)C23CN(Cc4ccccc4)CC2C(c2cccc([N+](=O)[O-])c2)=NO3)cc1 (configuration not stated)	-8.7	-0.1	5.1	-3.1	3.6	-7.0
CCN(CC)CCOC(=O)CCc1cccc2ccccc12	-10.6	0.8	-7.1	-12.5	0.7	-7.7
O=C(C[N+]12CCCc3cccc(c31)CCC2)c1ccc2ccccc2c1	/	0.4	/	/	/	/
COc1ccc(C(=S)NCS(=O)(=O)c2ccc(C)cc2)cc1	-148.2*	0.7	5.3	0.9	12.1	-4.8
CCOC(=O)c1ccc(N2C(=O)c3n[nH]c(-c4ccco4)c3C2c2ccccc2OC)cc1 (configuration not stated)	/	2.1	/	-2.5	/	/
Cc1nc2ccc(F)cc2cc1C(=O)Nc1ccc(Cl)c(Cl)c1	-130.0*	-0.1	4.4	9.5	?	-12.9
Cc1ccccc1OCCn1cc(/C=C(\C#N)C(=O)NCc2ccco2)c2ccccc21	-14.6	5.5	-77.2*	60.0	1.1	11.6
CCC(=O)Nc1ccc(C(=O)CSc2nnc(-c3ccc(NS(=O)(=O)CC)cc3)o2)cc1OC	-91.9*	0.8	8.0	1.5	2.2	-5.2
Cc1ccc(C2=NS(=O)(=O)N(C)C(C(=O)NCc3cccs3)=C2)cc1	8.0	0.1	19.6	7.5	91.5*	7.2
CCOc1ccc(S(=O)(=O)N(C)CC(=O)N2CCCC2)cc1	-8.9	-0.4	-99.6*	-4.7	2.7	5.5

Source: PubChem BioAssay
